These results are taken from PubChem BioAssay (NCI).

The structures appear in SMILES notation. This is part of a sample that, as a whole, favours compounds with a hit. Of some 83,000 tested, about 20% had one in any assay.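 The test compound was applied at a single concentration to cells in 96-well plates for 48 hours, and percent growth was recorded.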 A number with no mark means an inactive call. The source made the active and inactive calls. How the source made its calls: active means growth percent below 10; inactive means the rest.

Some test systems named below: SK-MEL-2 melanoma; EKVX NSCLC; SN12C renal; UO-31 renal; TK-10 renal; ACHN renal; CAKI-1 renal; A498 renal; CCRF-CEM leukemia; MOLT-4 leukemia; SR leukemia; RPMI-8226 leukemia; OVCAR-8 ovarian; OVCAR-5 ovarian; OVCAR-4 ovarian; SK-OV-3 ovarian; IGROV1 ovarian; OVCAR-3 ovarian; HS 578T breast; NCI/ADR-RES ovarian.
Holding throughout (experiment): NCI-60 one-dose screen, 48 h (100 = growth as untreated, 0 = no growth, -100 = all killed)
What all share (settings): 10 µM unless noted

On to `C=CCNc1ccc2c3c(cccc13)C(=O)N(CC=C)C2=O`, for which the growth in the assay with SK-MEL-2 melanoma was 116%; in the assay with EKVX NSCLC it was 99.2%; with SN12C renal it was 97.6%; with UO-31 renal, 71.5%; in the assay on TK-10 renal it was 97.3%; in the assay on ACHN renal it was 84.3%. In addition, the growth is 72.9% with CAKI-1 renal; 89.7% in the assay on A498 renal; 83% in the assay with CCRF-CEM leukemia; 93.8% in the assay on MOLT-4 leukemia; 74.8% in the assay with SR leukemia; 95.2% in the assay on RPMI-8226 leukemia. The growth was 96.3% in the assay on OVCAR-8 ovarian; 92% with OVCAR-5 ovarian; 110% in the assay on OVCAR-4 ovarian; 103% with SK-OV-3 ovarian; 88.7% with IGROV1 ovarian; 107% in the assay on OVCAR-3 ovarian. Also, the growth was 91.6% in the assay with HS 578T breast and 92.8% with NCI/ADR-RES ovarian.

In the case of `O=C(CN1C(=O)NC2NC(=O)NC21)N/N=C/c1cccc([N+](=O)[O-])c1` (stereo not given), the growth in the assay with SK-MEL-2 melanoma is 113%; in the assay on EKVX NSCLC it was 102%; in the assay on SN12C renal, 96.5%; in the assay with UO-31 renal, 88.4%; in the assay with TK-10 renal, 106%; with ACHN renal, 104%. Further, the growth in the assay with CAKI-1 renal was 85.8%; in the assay on A498 renal, 95.8%; in the assay on CCRF-CEM leukemia it was 106%; with MOLT-4 leukemia, 106%; with SR leukemia, 110%; with RPMI-8226 leukemia it was 110%. Besides, the growth is 111% in the assay on OVCAR-8 ovarian; 105% with OVCAR-5 ovarian; 105% in the assay on OVCAR-4 ovarian; 108% in the assay on SK-OV-3 ovarian; 103% with IGROV1 ovarian; 108% in the assay with OVCAR-3 ovarian. Further, the growth with HS 578T breast is 107%; with NCI/ADR-RES ovarian, 101%.

On to `O=C1/C(=C/c2ccc(-c3ccc(Cl)cc3)o2)SC(=S)N1CCc1ccc(O)cc1`, for which the growth in the assay with SK-MEL-2 melanoma was 58.5%; in the assay on EKVX NSCLC, 80.5%; in the assay with SN12C renal, 63%; with UO-31 renal, 28.5%; with TK-10 renal it was 51.1%; in the assay with ACHN renal it was 65.3%. In addition, the growth in the assay with CAKI-1 renal is 20.4%; in the assay with A498 renal it was 58.9%; in the assay on CCRF-CEM leukemia, 13.5%; in the assay on MOLT-4 leukemia it was 15.3%; with SR leukemia it was 24.5%; in the assay with RPMI-8226 leukemia, 55.5%. The growth with OVCAR-8 ovarian is 16.4%; with OVCAR-5 ovarian it was 75.2%; with OVCAR-4 ovarian, 25.6%; with SK-OV-3 ovarian it was 44.8%; with IGROV1 ovarian, 31.8%; in the assay on OVCAR-3 ovarian it was 24.1%. Further, the growth in the assay with HS 578T breast was 36.6%; in the assay with NCI/ADR-RES ovarian it was 77.3%.

As for `CCOC(=O)c1cnc2sc(-c3ccc(OC)cc3)nc2c1Cl`, the growth in the assay on SK-MEL-2 melanoma was 102%; with EKVX NSCLC it was 90.4%; with SN12C renal, 102%; with UO-31 renal, 78.8%; in the assay on TK-10 renal it was 145%; in the assay on ACHN renal it was 105%. The growth is 95% in the assay on CAKI-1 renal; 86.8% with A498 renal; 96.4% with CCRF-CEM leukemia; 97.3% with MOLT-4 leukemia; 96.8% in the assay with SR leukemia; 93.1% in the assay with RPMI-8226 leukemia. Besides, the growth with OVCAR-8 ovarian is 112%; with OVCAR-5 ovarian, 118%; in the assay with OVCAR-4 ovarian it was 86.9%; in the assay with SK-OV-3 ovarian, 121%; in the assay with IGROV1 ovarian, 102%; with OVCAR-3 ovarian it was 108%. Besides, the growth in the assay on HS 578T breast was 89.3%; in the assay with NCI/ADR-RES ovarian it was 90%.

Regarding `CCOC(=O)/C(=C/c1ccc([N+](=O)[O-])cc1)C(=O)c1ccccc1`, the growth was 53.9% with SK-MEL-2 melanoma; 103% in the assay on EKVX NSCLC; 79.3% with SN12C renal; -14.3% (active) with UO-31 renal; 20.7% in the assay on TK-10 renal; -7.93% (active) with ACHN renal. Besides, the growth with CAKI-1 renal is 81.6%; with A498 renal, 83.5%; in the assay with CCRF-CEM leukemia, 6.25% (active); in the assay on MOLT-4 leukemia, 4.35% (active); with SR leukemia it was 4.07% (active); in the assay with RPMI-8226 leukemia, -13% (active). For the same compound, the growth in the assay on OVCAR-8 ovarian is 41.5%; in the assay with OVCAR-5 ovarian, 41.7%; with OVCAR-4 ovarian, 76%; in the assay with SK-OV-3 ovarian, 102%; in the assay with IGROV1 ovarian, 42.5%; in the assay with OVCAR-3 ovarian it was 58.4%. For the same compound, the values for the growth in the assay with HS 578T breast and in the assay on NCI/ADR-RES ovarian were 33.2% and 25.7%, respectively.

Take `c1ccc2[nH]c(-c3ccc(-c4nccc5c4[nH]c4ccccc45)cc3)nc2c1`: the growth is 47.3% with SK-MEL-2 melanoma; 81.2% in the assay on EKVX NSCLC; 60.9% with SN12C renal; 89.2% in the assay on UO-31 renal; 73.5% in the assay on TK-10 renal; 71.7% in the assay with ACHN renal. Besides, the growth is 81.9% in the assay with CAKI-1 renal; 68.7% in the assay with A498 renal; 11.1% in the assay on CCRF-CEM leukemia; 77.1% in the assay on MOLT-4 leukemia; -4.29% (active) in the assay with SR leukemia; 61.1% with RPMI-8226 leukemia. For the same compound, the growth in the assay on OVCAR-8 ovarian was 16.5%; in the assay with OVCAR-5 ovarian, 129%; in the assay with OVCAR-4 ovarian, 23%; in the assay on SK-OV-3 ovarian it was 104%; in the assay with IGROV1 ovarian it was 94.5%; in the assay on OVCAR-3 ovarian it was -24.2% (active). For the same compound, the results for the growth with HS 578T breast and in the assay with NCI/ADR-RES ovarian were 73.7% and 62.6%, respectively.

Turning to `COc1ccc2c(O)cc3c(c2c1)[C@H](CCl)CN3C(=O)c1cc2cc(NC(=O)CCN3CCOCC3)ccc2[se]1`, the growth in the assay with SK-MEL-2 melanoma was -84.3% (active); in the assay on EKVX NSCLC, -59.3% (active); in the assay with SN12C renal, -88.1% (active); in the assay with UO-31 renal, -46.9% (active); in the assay with TK-10 renal, -32.2% (active); in the assay on ACHN renal, -1.81% (active). The growth with CAKI-1 renal was -26.3% (active); in the assay on A498 renal it was -90.9% (active); with CCRF-CEM leukemia, 76%; in the assay on MOLT-4 leukemia, 74.2%; in the assay with SR leukemia, 52.5%; in the assay on RPMI-8226 leukemia, 79.7%. Besides, the growth is -98.1% (active) with OVCAR-8 ovarian; -44.6% (active) in the assay with OVCAR-5 ovarian; -25.4% (active) in the assay with OVCAR-4 ovarian; -42% (active) in the assay on SK-OV-3 ovarian; -60.1% (active) in the assay with IGROV1 ovarian; -7.3% (active) in the assay on OVCAR-3 ovarian. The growth in the assay on HS 578T breast was 5.52% (active); in the assay on NCI/ADR-RES ovarian, -34.4% (active).

`Nc1ncc(-c2ccc3ncnc(N4CCc5cc(F)c(Cl)cc54)c3c2)cn1`: the growth is 66.7% in the assay with SK-MEL-2 melanoma; 15.7% in the assay on EKVX NSCLC; 26% in the assay with SN12C renal; 14.4% in the assay with UO-31 renal; 21.8% in the assay on TK-10 renal; 20.5% in the assay on ACHN renal. For the same compound, the growth was 15.7% in the assay on CAKI-1 renal; -29.5% (active) in the assay with A498 renal; 22% in the assay on CCRF-CEM leukemia; 17.3% with MOLT-4 leukemia; 36.5% with SR leukemia; 20.8% in the assay with RPMI-8226 leukemia. For the same compound, the growth in the assay on OVCAR-8 ovarian is 45.4%; in the assay on OVCAR-5 ovarian it was 27%; in the assay with OVCAR-4 ovarian, 54.6%; in the assay on SK-OV-3 ovarian, 29.4%; in the assay on IGROV1 ovarian, 9.49% (active); in the assay on OVCAR-3 ovarian, 37.9%. Moreover, the results for the growth in the assay on HS 578T breast and with NCI/ADR-RES ovarian were 13.2% and 50.4%, respectively.
